These results are taken from PubChem BioAssay (NCI).

Holding throughout (experiment): NCI-60 one-dose screen, 48 h (100 = growth as untreated, 0 = no growth, -100 = all killed)
Assay [1] has as its system HCT-15 colon. The settings on record: 10 µM.
The subject of assay [2] is HT29 colon. The settings on record: 10 µM.
For assay [3], the system named is SNB-75 CNS. The settings on record: 10 µM.
For assay [4], the system named is SNB-19 CNS. The settings on record: 10 µM.
Assay [5] concerns U251 CNS. The settings on record: 10 µM.
For assay [6], the system named is PC-3 prostate. The settings on record: 10 µM.
In assay [7] the test system is SK-MEL-5 melanoma. The settings on record: 10 µM.
For assay [8], the system named is UACC-62 melanoma. The settings on record: 10 µM unless noted.
Assay [9] concerns LOX IMVI melanoma. The settings on record: 10 µM.
Assay [10] deals with SK-MEL-28 melanoma. The settings on record: 10 µM.

Compounds without any hit were thinned out: in the full panel of roughly 83,000, 20% have a hit.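 Compound tested at a single concentration for 48 hours in 96-well plates; a percent growth value below 10 was scored as active.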 Unmarked numbers belong to inactive results. The source made the active and inactive calls.

In the case of `COCCCC/C(=N\OCCN)c1ccc(C(F)(F)F)cc1`, the growth was 103% in [1]; 96% in assay [2]; 79.9% in assay [3]; 100% in [4]; 97.4% in [5]; 79.8% in [6]. In addition, the growth in assay [7] was 99.6%; in [8], 97.5%; in assay [9], 94.8%; in assay [10], 117%.

As for `O=C(O)/C=C/C(=O)NCc1ccccc1`, the growth in [1] was 97.3%; in [2], 105%; in assay [3], 81.9%; in [4], 115%; in [5], 118%; in assay [6], 101%. Moreover, the growth is 101% in [7], 118% in [8], 97% in [9] and 105% in [10].

For the molecule `O=c1[nH][nH]c(=O)c2cc([N+](=O)[O-])ccc12`, the growth in assay [1] is 121%; in [2], 103%; in assay [3] it was 83.4%; in assay [4], 108%; in assay [5], 101%; in assay [6], 104%. Moreover, the growth was 101% in assay [7], 112% in assay [8], 94.8% in assay [9] and 115% in assay [10].

Consider `c1ccc2c(N3CCCCC3)ncnc2c1`, for which the growth is 99.6% in assay [1]; 76.2% in [2]; 140% in assay [3]; 99.4% in assay [4]; 93% in assay [5]; 87.3% in assay [6]. For the same molecule, the growth in [7] was 91.8%; in assay [8], 91.3%; in [9], 92.8%; in assay [10], 115%.

Regarding `Cc1c(C(=O)O)c(=O)n(-c2ccccc2)n1C`, the growth in assay [1] is 107%; in assay [2], 112%; in assay [3], 109%; in [4] it was 111%; in assay [5], 115%; in assay [6], 101%. Further, the growth in assay [7] is 113%; in assay [8] it was 108%; in assay [9], 99.5%; in assay [10], 122%.

As for `Nc1ccc(N=Nc2ccc(S(=O)(=O)O)cc2)c2ccccc12`, the growth in assay [1] was 99.9%; in assay [2] it was 107%; in assay [3] it was 81.6%; in assay [4], 106%; in [5] it was 98.9%; in [6], 87.4%. The growth in [7] is 94.4%; in assay [8] it was 90.7%; in assay [9] it was 100%; in [10], 103%.

On to `CCCCCCCCCCC(C)Br` (centres undefined), for which the growth in [1] was 104%; in assay [2] it was 109%; in assay [3], 97%; in assay [4], 103%; in [5] it was 103%; in [6], 101%. The growth in assay [7] was 102%; in [8], 104%; in [9], 94.3%; in assay [10] it was 112%.

Turning to `CCC/C=C(/C(C)=O)C(=O)OCC`, the growth in assay [1] was 109%; in assay [2], 111%; in assay [3], 89.2%; in [4], 94.8%; in [5] it was 103%; in assay [6] it was 88.5%. Also, the values for the growth in assay [7], in assay [8] and in assay [10] were 112%, 95.1% and 122%, respectively.

`OCCN1CCOCC1`: the growth in [1] was 96.3%; in [2], 110%; in [3], 90.4%; in assay [4], 102%; in [5], 108%; in [6], 109%. Moreover, the growth is 103% in assay [7], 103% in [8] and 105% in assay [10].

As to `Cc1cc(OCCO)cc(C)c1Cl`, the growth in assay [1] was 97.6%; in [2], 113%; in assay [3] it was 124%; in assay [4] it was 106%; in assay [5], 110%; in assay [6], 97.2%. In addition, the growth in assay [7] is 112%; in assay [8], 95.7%; in assay [10], 118%.

In the case of `O=C(O)c1ccc(S(=O)(=O)O)cc1`, the growth was 102% in [1]; 107% in assay [2]; 94.9% in [3]; 106% in assay [4]; 103% in [5]; 88.2% in [6]. Also, the growth in assay [8] was 102%; in assay [9], 97.3%; in assay [10], 109%.

For `O=S(=O)(O)C(Nc1ccccc1)c1ccccc1` (centres undefined), the growth in assay [1] was 105%; in [2] it was 105%; in [3], 71.9%; in assay [4] it was 101%; in assay [5], 101%; in [6], 102%. The values for the growth in assay [7], in [8] and in assay [10] were 77.3%, 88.9% and 104%, respectively.

On to `NCC(=O)CCC(=O)O`, for which the growth in assay [1] is 106%; in [2], 104%; in assay [3] it was 104%; in assay [4] it was 113%; in assay [5] it was 96.7%; in assay [6], 100%. For the same molecule, the growth in assay [8] was 114%; in assay [9] it was 99.6%; in assay [10] it was 103%.

Take `Oc1ccc(O)cc1`: the growth in assay [1] was 101%; in assay [2], 97.7%; in assay [3], 102%; in [4], 115%; in assay [5], 99.1%; in [6], 89.2%. Moreover, the growth in assay [8] is 103%; in assay [9], 92.6%.

For `C=CCc1cc(C(C)=O)cc(OC)c1O`, the growth in assay [1] is 119%; in [2] it was 108%; in assay [3] it was 89.2%; in [4], 105%; in [5], 103%; in assay [6] it was 106%. Moreover, the growth was 97.8% in assay [8], 100% in [9] and 110% in assay [10].

For `CCCCC(=O)c1ccc(OC)cc1`, the growth in [1] was 91.3%; in [2] it was 107%; in assay [3] it was 101%; in assay [4], 104%; in [5] it was 97.9%; in [6] it was 110%. The values for the growth in [8], in assay [9] and in assay [10] were 111%, 102% and 111%, respectively.

On to `O=C(O)c1cccc([N+](=O)[O-])c1O`, for which the growth in assay [1] is 99.9%; in assay [2], 101%; in [3], 96.1%; in assay [4], 99.1%; in [5], 101%; in assay [6], 107%. The growth in assay [7] was 105%; in [9], 95.1%; in assay [10] it was 116%.

On to `CCCCC1C(=O)N(c2ccccc2)N(c2ccccc2)C1=O`, for which the growth is 102% in [1]; 104% in assay [2]; 117% in assay [3]; 102% in assay [4]; 105% in [5]; 98.9% in assay [6]. In addition, the growth in [7] was 102%; in assay [9], 99.4%; in [10] it was 111%.

Take `O=[N+]([O-])c1cccc(N=Nc2ccc(O)cc2O)c1`: the growth in assay [1] was 48%; in [2] it was 86.2%; in [3], 69.7%; in assay [4], 78.2%; in assay [5], 63.7%; in assay [6] it was 58.5%. In addition, the growth in assay [7] is 74.2%; in assay [9], 81.1%; in [10] it was 99.1%.

As to `COC(=O)Nc1nc2ccc(C(=O)c3ccc(F)cc3)cc2[nH]1`, the growth was 5.81% (active) in [1]; 7.47% (active) in [2]; 31% in assay [3]; 33.5% in [4]; 14.3% in assay [5]; 2.25% (active) in assay [6]. The growth in [8] was 36%; in [9], 28.4%; in assay [10], 54.2%.

With `COc1ccc(-c2cc3c(nn2)-c2ccccc2C3=O)cc1`, the growth is 36.7% in assay [1]; -24.8% (active) in assay [2]; -4.76% (active) in assay [3]; 78.9% in assay [4]; -3.45% (active) in assay [5]; 18% in [6]. Moreover, the growth in [8] was 84.7%; in [9], 43.3%; in [10], -49.3% (active).

For the molecule `CCCCC(O)c1ccccc1` (centres undefined), the growth is 102% in assay [1]; -11.4% (active) in [2]; 92.2% in [3]; 110% in assay [4]; 98.4% in assay [5]; 97.9% in assay [6]. The growth in [8] was 108%; in [9], 96.4%; in [10], 119%.

Turning to `COc1cc(C(N)=O)cc(OC)c1OC`, the growth in [1] was 101%; in assay [2], 102%; in assay [3], 86.6%; in [4] it was 99.2%; in assay [5] it was 96.5%; in assay [6], 106%. Moreover, the figures for the growth in [8], in [9] and in assay [10] were 94.2%, 104% and 116%, respectively.

As for `CCc1nc(N)nc(N)c1-c1ccc(Cl)cc1`, the growth was 34.1% in assay [1]; 47.5% in assay [2]; 77% in [3]; 88.4% in [4]; 46.3% in [5]; 60.5% in assay [6]. The figures for the growth in [7], in assay [9] and in [10] were 24.3%, 31.2% and 94.1%, respectively.

Take `Cc1ccc(C(=O)NC2c3ccccc3Oc3ccccc32)cc1`: the growth in assay [1] was 39.6%; in [2], 23.4%; in [3], 34.9%; in assay [4], 49%; in assay [5], 56.5%; in assay [6], 53.4%. Further, the values for the growth in assay [7], in [9] and in [10] were 62.7%, 45% and 61.4%, respectively.

In the case of `O=S(=O)(O)c1ccc(O)c2ccccc12`, the growth in assay [1] is 113%; in assay [2], 110%; in [3], 88.1%; in assay [4], 97.8%; in assay [5], 107%; in [6], 92%. Besides, the growth in assay [8] is 101%; in [9], 92.7%; in assay [10], 109%.

For `CCOC(=O)CNN`, the growth in [1] is 108%; in assay [2], 105%; in assay [3] it was 94.7%; in assay [4], 100%; in [5], 95.7%; in assay [6], 99.3%. Besides, the growth was 90.5% in assay [7], 103% in [8] and 115% in assay [10].

Regarding `CC(=O)c1ccc2c(ccc3ccccc32)c1`, the growth in [1] is 68.4%; in [2] it was 95.6%; in assay [3], 105%; in assay [4], 99.4%; in [5] it was 92.1%; in [6] it was 104%. For the same molecule, the results for the growth in assay [8], in assay [9] and in [10] were 96.5%, 107% and 108%, respectively.

With `CC12CC3CC1C(C(=O)O2)C3C(=O)O` (centres undefined), the growth in assay [1] is 104%; in assay [2], 98.9%; in [3], 102%; in [4], 98.6%; in assay [5] it was 103%; in assay [6] it was 101%. In addition, the figures for the growth in assay [7], in assay [8] and in assay [10] were 104%, 98.3% and 106%, respectively.

In the case of `c1ccc(Sc2ccccc2)cc1`, the growth is 99.4% in assay [1]; 102% in assay [2]; 99.7% in [3]; 98.2% in assay [4]; 94.5% in assay [5]; 95.9% in assay [6]. Further, the growth is 104% in assay [7], 101% in [8] and 107% in [10].

Consider `O=c1[nH]c(O)c(/C=C2/C=Nc3ccccc32)[nH]1`, for which the growth in [1] was 81.2%; in [2] it was 95.3%; in assay [3], 77.4%; in [4], 104%; in [5] it was 103%; in assay [6] it was 83.4%. Also, the growth in assay [8] is 95.7%; in assay [9] it was 96.6%; in assay [10] it was 111%.

With `O=[N+]([O-])c1ccc(N=Nc2ccc(O)c3ccccc23)cc1`, the growth in assay [1] was 41.2%; in assay [2] it was 79.1%; in [3] it was 68.8%; in assay [4], 39.8%; in assay [5] it was 15.4%; in assay [6], 14.9%. Moreover, the growth in [7] is 28.7%; in [9], 18.4%; in assay [10], 69%.
